An excerpt weighted towards active compounds, which were near 1.2% of everything screened.
RGS7-Gao reg: modulates binding of RGS7 to human Galphao. AID 1439. 220,000 tested, 0.35% active. Multiplexed bead flow cytometry; actives lie on both sides. P09471. binding response (% of control), % at 10 µM; in the data active = binding response below about 49% or above about 150%; inconclusive = no clear call, values can overlap the other calls; inactive = in between;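 also: fluorescent Galphao held in activated GDP-AlF4 state binding bead-coupled RGS7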
RGS16-Gao HTS: RGS16-Galphao interaction regulator (human); bead-based flow cytometry RGS16-Galphao binding, fluorescence; actives lie on both sides; 220,000 tested, 0.38% active; AID 1441; binding response (% of control), % at 10 µM; O15492+P09471;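 also: Galphao activated by GDP with aluminum fluoride before binding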
Target sequence (O15492 whole entry, looked up): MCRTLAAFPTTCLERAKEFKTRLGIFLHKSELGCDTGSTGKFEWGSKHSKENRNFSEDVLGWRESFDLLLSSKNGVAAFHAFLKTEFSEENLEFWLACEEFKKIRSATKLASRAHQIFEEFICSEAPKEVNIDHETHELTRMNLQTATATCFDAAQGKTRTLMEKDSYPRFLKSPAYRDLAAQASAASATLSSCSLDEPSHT
Target sequence (P09471 whole entry, looked up): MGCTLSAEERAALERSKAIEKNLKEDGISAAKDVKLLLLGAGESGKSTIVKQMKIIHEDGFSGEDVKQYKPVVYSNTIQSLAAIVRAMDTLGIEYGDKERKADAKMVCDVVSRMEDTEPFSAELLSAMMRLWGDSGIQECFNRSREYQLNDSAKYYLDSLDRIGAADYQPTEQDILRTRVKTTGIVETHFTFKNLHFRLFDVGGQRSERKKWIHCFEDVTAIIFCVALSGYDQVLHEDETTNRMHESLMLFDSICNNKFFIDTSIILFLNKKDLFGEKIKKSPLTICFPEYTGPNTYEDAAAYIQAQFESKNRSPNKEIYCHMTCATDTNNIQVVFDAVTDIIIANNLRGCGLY
GSH fluor: compound fluoresces at 488/530 nm on GSH beads | GSH beads flow cytometry, compound fluorescence 488/530 nm; hits give high values | fluorescence (KMESF) at 10 µM | 190,000 tested, 0.25% active | AID 1776; in the data active = fluorescence above about 89;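 also: glutathione beads carrying GST-tagged Bcl family fusion proteins plus one bare bead set; values are compound well signal with DMSO vehicle wells as background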
RGS4-Gao reg: modulates binding of RGS4 to human Galphao; Multiplexed bead flow cytometry; actives lie on both sides; binding response (% of control), % at 10 µM; 220,000 tested, 0.33% active; in the data active = binding response below about 49% or above about 150%; inactive = in between;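 also: fluorescent Galphao activated with aluminum fluoride binding bead-coupled RGS4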
RGS8-Gao reg: human RGS8-Galphao interaction regulation; multiplexed bead flow cytometry, RGS8-Galphao binding; actives lie on both sides; P09471; AID 1423; response (percent of control binding), % at 10 µM; 220,000 tested, 0.34% active; in the data active = response below about 60% or above about 140%; inactive = in between;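 also: Galphao activated as the GDP aluminium fluoride complex binding bead-coupled RGS8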
Avidin bead fluor: avidin bead compound fluorescence profile; fluorescence (KMESF) at 10 µM; 220,000 tested, 0.38% active; AID 1775; Avidin beads, compound fluorescence 488/530 nm, flow cytometry; hits give high values; in the data active = fluorescence above about 47
RGS4-Gao HTS: regulators of human RGS4-Galphao interaction; shares compounds with RGS16-Gao HTS; multiplexed bead flow cytometry, RGS–Galpha-o binding; RGS4–Galpha-o binding response, % at 10 µM; 1,600 tested, 99% active; AID 1504;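 also: fluorescently labeled Galpha-o bound to GDP with aluminium fluoride binding biotinylated RGS beads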
Biotin-avidin: counter-screen: compounds disrupting biotin binding to avidin beads | shares compounds with RGS16-Gao HTS | streptavidin beads, fluorescein-biotin binding, flow cytometry | inhibition, % at 10 µM | 1,700 tested, under 10 active;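 active = inhibition above 50%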;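 also: median green fluorescence of gated singlet beads compared with DMSO control wells; 0% = DMSO wells and 100% = complete loss of bead fluorescence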
RGS8-Gao confirm: confirmation of regulators of human RGS8-Galphao interaction. binding response (% of control), % at 10 µM. 1,700 tested, 3% active. shares compounds with RGS16-Gao HTS. bead-based flow cytometry RGS8-Galphao binding, fluorescence; actives lie on both sides; in the data active = binding response below about 72% or above about 130%; inactive = in between;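 also: Galphao activated as GDP AlF4 complex before binding bead RGS8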
RGS7-Gao single: RGS7-Galphao interaction regulation, single point confirmation | bead-based flow cytometry RGS7-Galphao binding; actives lie on both sides | response (percent of control binding), % at 10 µM | shares compounds with RGS16-Gao HTS | AID 1837 | 1,700 tested, 7.8% active; in the data active = response below about 75% or above about 130%; inactive = in between;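 also: fluorescent Galphao activated with GDP and aluminum fluoride binding bead-coupled RGS7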
RGS16-Gao single: confirmation of regulators of human RGS16-Galphao interaction. shares compounds with RGS16-Gao HTS. bead-based flow cytometry, RGS16-Galphao binding; actives lie on both sides. response (% of control binding), % at 10 µM. 1,700 tested, 4% active. AID 1838; in the data active = response below about 74% or above about 130%; inactive = in between;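 also: Galphao activated as the GDP aluminium fluoride complex binding bead-coupled RGS16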
RGS4-Gao single: RGS4-Galphao interaction regulation, single point confirmation. 1,700 tested, 4% active. RGS4-Galphao binding, multiplexed bead flow cytometry; actives lie on both sides. shares compounds with RGS16-Gao HTS. binding response (% of control), % at 10 µM; in the data active = binding response below about 74% or above about 130%; inactive = in between
RGS19-Gao conf: confirmation of regulators of human RGS19-Galphao interaction; bead-based flow cytometry RGS19-Galphao binding; actives lie on both sides; 1,700 tested, 5% active; response (percent of control binding), % at 10 µM; shares compounds with RGS16-Gao HTS; in the data active = response below about 50% or above about 160%; inactive = in between;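 also: 100% = no compound control and 0% = blank background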
Target sequence (P09471 whole entry, looked up): as above
Target sequence (P49795 whole entry, looked up): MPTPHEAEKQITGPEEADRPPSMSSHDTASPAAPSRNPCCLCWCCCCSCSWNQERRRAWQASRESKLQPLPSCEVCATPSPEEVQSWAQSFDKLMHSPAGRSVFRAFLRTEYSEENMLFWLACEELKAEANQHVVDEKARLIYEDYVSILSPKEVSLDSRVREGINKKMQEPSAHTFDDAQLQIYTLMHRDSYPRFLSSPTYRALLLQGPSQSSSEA
An asterisk follows results filed as active; ? = inconclusive; . = no result given; [ ] = another dose, or the depositor's remark. Unless noted, no rule for the calls is given here.

SMILES | RGS7-Gao reg | RGS16-Gao HTS | GSH fluor | RGS4-Gao reg | RGS8-Gao reg | Avidin bead fluor | RGS4-Gao HTS | Biotin-avidin | RGS8-Gao confirm | RGS7-Gao single | RGS16-Gao single | RGS4-Gao single | RGS19-Gao conf
Cc1cccc(N=Cc2[nH]c3ccc(Br)c(Cl)c3c2O)c1 | 153.4*[activator] | 138.8 | 16 | 141.8 | 103.8 | 33 | 141.8* | . | . | . | . | . | .
Cc1[nH]c(C)c2c(=O)[nH]ncc12 | ? | 95.9 | . | 96.4 | 97.6 | 8 | . | . | . | . | . | . | .
COc1ccc(OC)c(/C=C2\SC(=S)N(Cc3cccnc3)C2=O)c1 | 88.0 | 14.5* | 9 | 88.9 | 83.5 | 5 | 88.9* | -0.6 | 108.1 | 112.0 | 103.1 | 103.3 | 105.0
COCc1cc(=O)[nH]c(-c2ccccc2OC(F)(F)F)n1 | ? | 96.6 | . | 103.3 | 99.9 | 3 | . | . | . | . | . | . | .
Cc1ccc(C(OCC(C)(C)C[N+](C)(C)C)c2ccccc2)cc1 (stereo not drawn) | 98.5 | 96.6 | 25 | 99.8 | 98.3 | 8 | . | . | . | . | . | . | .
COc1ccccc1-c1nn2c(-c3ccco3)nnc2s1 | 93.8 | 95.6 | 16 | 97.6 | 99.9 | 2 | . | . | . | . | . | . | .
CC(=O)OCCCNc1cc(Sc2nc3ccccc3s2)c2nonc2c1[N+](=O)[O-] | 96.0 | 8.5* | 24 | 82.5 | 50.8* | -2 | 82.5* | 0.0 | 77.9 | 77.6 | 82.2 | 96.1 | 26.2*
Cc1[nH]cnc1CSCc1ccc(Cl)cc1 | 134.1 | 192.0*[activator] | 10 | 134.1 | 146.7*[activator] | 3 | 134.1* | -1.5 | 113.9 | 116.5 | 111.2 | 113.4 | 97.7
O=C(/C=C/c1ccccc1)NNC(=O)C1CC1 | . | . | 41 | . | . | . | . | 0.3 | 95.2 | 98.3 | 93.0 | 94.1 | 107.5
O=C(Cn1nc2n(c1=O)-c1ccccc1SC2)N/N=C/c1ccncc1 | ? | 88.5 | . | 88.4 | 93.3 | 6 | . | . | . | . | . | . | .
O=C(Nc1ccccc1Br)C1CCN(C(=O)Cc2ccccc2)CC1 | 96.8 | 21.0* | 17 | 96.9 | 89.8 | 6 | 96.9* | 0.9 | 106.0 | 105.0 | 109.0 | 102.6 | 109.7
Cc1ccc(C(C(=O)NC(C)(C)C)N(Cc2ccccc2)C(=O)c2snc(C(N)=O)c2N)o1 (stereo not drawn) | 161.5*[activator] | 92.2 | 10 | 109.8 | 91.5 | 128* | 109.8* | 1.6 | 103.5 | 98.8 | 104.5 | 100.3 | 104.6
Cc1ccc(S(=O)(=O)Nc2ccc(N3CCOCC3)cc2)cc1 | 93.4 | -64.2* | 37 | 86.0 | 87.6 | 9 | 86.0* | -0.4 | 100.7 | 101.9 | 99.9 | 104.6 | 102.4
COc1cc2c(cc1OC)C(C1C(=O)CC(C)(C)CC1=O)N(C(=O)CCl)CC2 (stereo not drawn) | 92.0 | 17.5* | 7 | 90.2 | 73.5 | 7 | 90.2* | 0.0 | 99.2 | 99.1 | 101.3 | 100.4 | 102.6
CCCCN(C)C(=O)Cn1cnc2sc(C)cc2c1=O | 154.9*[activator] | 114.0 | 21 | 109.4 | 97.6 | 110* | 109.4* | . | . | . | . | . | .
CCOC(=O)/C(C#N)=N/Nc1ccccc1OC | 88.0 | 19.8* | 10 | 88.1 | 65.3 | 1 | 88.1* | -0.7 | 102.2 | 94.9 | 101.1 | 98.4 | 91.8
CC(CCc1ccco1)NC(=O)Nc1cccc(F)c1 (stereo not drawn) | 107.3 | 108.4 | 52 | 105.8 | 103.4 | 10 | . | . | . | . | . | . | .
O=c1c2ccccc2nc2n1C(CBr)CN2 (stereo not drawn) | ? | 99.4 | . | 97.9 | 99.7 | 6 | . | . | . | . | . | . | .
CC1=C(C(=O)OCC2CCCO2)C(c2ccsc2)C2=C(CC(C)(C)CC2=O)N1 (stereo not drawn) | 98.3 | 103.1 | 10 | 97.7 | 98.1 | 15 | . | . | . | . | . | . | .
O=C(O)CCCCCN1C(=O)/C(=C\c2ccncc2)SC1=S | 100.3 | 204.9 | 7 | 102.4 | 122.2 | 11 | . | . | . | . | . | . | .
Cc1nn(C)c(C(=O)N/N=C/c2cccc3ccccc23)c1Cl | 27.9* | 30.9 | 21 | 27.8* | 38.2* | 3 | . | -1.1 | 98.2 | 98.0 | 96.7 | 99.6 | 96.9
CCOC(=O)N1CCC(NC(=O)c2ccc(N3CCC4(CC3)OCCO4)c([N+](=O)[O-])c2)CC1 | 100.8 | 99.2 | 16 | 99.9 | 99.2 | 14 | . | . | . | . | . | . | .
CCn1c(=O)c(C(=O)NCc2cccnc2)c(O)c2ccccc21 | . | . | 40 | 121.9 | . | . | . | 0.5 | 101.4 | 97.1 | 100.7 | 96.4 | 100.4
Cc1ccc(C2=NN(CC(=O)NCc3cccs3)C(=O)CC2)cc1 | 101.8 | 116.7 | 12 | 101.3 | 106.2 | 26 | . | . | . | . | . | . | .
CCN(CC)c1nc(N)nc(N(c2ccccc2)c2ccccc2)n1 | 154.7*[activator] | 103.3 | 21 | 105.2 | 98.9 | 73* | 105.2* | -0.3 | 97.1 | 62.7* | 88.7 | 72.6* | 73.9
SMILES | RGS7-Gao reg | RGS16-Gao HTS | GSH fluor | RGS4-Gao reg | RGS8-Gao reg | Avidin bead fluor | RGS4-Gao HTS | Biotin-avidin | RGS8-Gao confirm | RGS7-Gao single | RGS16-Gao single | RGS4-Gao single | RGS19-Gao conf
COc1ccc(-c2ncnc(C(F)(F)F)c2-c2csc(C)n2)c(O)c1 | ? | 104.5 | . | 102.2 | 98.6 | 6 | . | . | . | . | . | . | .
COc1ccc(CNC(=O)CN(CC2CCCO2)C(=O)CNS(=O)(=O)c2ccc(C)cc2)cc1 (stereo not drawn) | 99.3 | 103.0 | 13 | 94.7 | 99.2 | 15 | . | . | . | . | . | . | .
c1coc(CNC2CCCCC2)c1 | 95.4 | 90.8 | 14 | 96.4 | 92.7 | 6 | . | . | . | . | . | . | .
CC(C)CNC(=O)c1ccccc1SCC(=O)NC12CC3CC(CC(C3)C1)C2 | 79.1 | 23.3* | 15 | 77.7 | 68.4 | 2 | 77.7* | 0.2 | 98.5 | 109.1 | 104.7 | 104.2 | 137.4
Cc1ccc(CN2CCN(/N=C\C=C\c3ccccc3)CC2)cc1 | 99.8 | 142.0 | 21 | 102.5 | 114.1 | 5 | . | . | . | . | . | . | .
CC(C)Cn1c(N)c(C(=O)CSc2nc3ccccc3c(=O)n2CCCN2CCOCC2)c(=O)n(C)c1=O | ? | 99.8 | 13 | 99.4 | 102.4 | 12 | . | . | . | . | . | . | .

Bioassay records (PubChem)
